Assay results taken from PubChem BioAssay AID504339 (National Center for Advancing Translational Sciences (NCATS), 2011).
In all, about 390,000 compounds went through this assay and about 17,000 (4.4%) were called active. Where a call stands in place of a potency, no number is given. Another 8% or so got no clear call; they are omitted. For the sample, actives were picked, then their nearest neighbours and some compounds at random. Unmarked numbers belong to inactive results. Calls come from the whole dose curve; as a rule, active = well fitted inhibition curve with a large enough effect; inconclusive = small, poorly fitted or top-dose-only effect; inactive = no such curve, though single readings can be large or run the other way.

The compounds below were run against Lysine-specific demethylase 4A (Homo sapiens) (UniProt O75164) (assay: qHTS Assay for Inhibitors of JMJD2A-Tudor Domain). Conditions: AlphaScreen JMJD2A-Tudor / H3K4me3 peptide binding; series mostly up to 114 µM.
Chain of Lysine-specific demethylase 4A (Homo sapiens) (O75164 whole entry, looked up, the tested form may be a part): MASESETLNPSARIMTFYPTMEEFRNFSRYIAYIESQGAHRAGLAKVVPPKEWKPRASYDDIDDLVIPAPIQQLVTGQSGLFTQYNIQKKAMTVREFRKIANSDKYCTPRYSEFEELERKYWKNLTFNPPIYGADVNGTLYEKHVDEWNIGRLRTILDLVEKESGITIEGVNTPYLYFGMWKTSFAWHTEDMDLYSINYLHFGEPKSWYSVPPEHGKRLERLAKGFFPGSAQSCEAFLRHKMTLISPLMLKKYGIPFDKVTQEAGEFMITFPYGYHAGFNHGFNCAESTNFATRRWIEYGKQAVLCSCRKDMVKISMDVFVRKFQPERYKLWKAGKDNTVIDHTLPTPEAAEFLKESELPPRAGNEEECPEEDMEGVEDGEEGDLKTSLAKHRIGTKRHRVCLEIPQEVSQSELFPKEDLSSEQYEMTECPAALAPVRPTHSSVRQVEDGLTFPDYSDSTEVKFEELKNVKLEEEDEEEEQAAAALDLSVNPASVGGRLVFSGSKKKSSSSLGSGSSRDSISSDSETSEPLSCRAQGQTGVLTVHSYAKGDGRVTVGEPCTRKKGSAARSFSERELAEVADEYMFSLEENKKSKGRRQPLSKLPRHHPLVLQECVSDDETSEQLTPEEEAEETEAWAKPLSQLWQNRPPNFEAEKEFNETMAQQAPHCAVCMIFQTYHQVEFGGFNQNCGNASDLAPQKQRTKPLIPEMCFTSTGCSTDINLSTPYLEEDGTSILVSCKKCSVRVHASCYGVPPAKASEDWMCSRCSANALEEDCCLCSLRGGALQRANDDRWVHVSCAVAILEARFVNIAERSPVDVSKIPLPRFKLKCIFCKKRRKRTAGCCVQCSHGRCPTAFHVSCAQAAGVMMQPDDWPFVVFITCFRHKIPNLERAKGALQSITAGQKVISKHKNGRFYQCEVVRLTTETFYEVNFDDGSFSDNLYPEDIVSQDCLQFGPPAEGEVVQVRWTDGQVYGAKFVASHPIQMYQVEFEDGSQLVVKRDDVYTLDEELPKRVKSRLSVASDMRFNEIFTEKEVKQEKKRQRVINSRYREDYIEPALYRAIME
Note: nearly all actives have a fitted effect of over 50% in size.
Potency is the fitted concentration of half-maximal effect.

Structure (SMILES) | Potency | activity change, negative = inhibition
CCOC(=O)C1=C(CN2CCc3ccccc32)NC(=O)NC1c1cccc([N+](=O)[O-])c1 (stereo unspecified) | 44.7 µM (active) | –
CN1CCN(/N=C/c2ccc(C#N)cc2)CC1 | inactive | –
COC(=O)c1ccc(NC(=O)C23CC4CC(C2)CC(n2cnc(Cl)n2)(C4)C3)cc1 | 56.2 µM (active) | –
CCOc1ccc(S(=O)(=O)N2CCCCCC2)c2ccccc12 | inactive | –
CCOc1ccc(CNC(=O)c2ccc3nc(CC)c(CC)nc3c2)cc1OC | inactive | –
COc1cc(/C=C2\SC(=S)N(Nc3ncc(C(F)(F)F)cc3Cl)C2=O)cc(OC)c1OC | 44.7 µM (active) | –
O=C(NCCS(=O)(=O)N1CCN(c2ccc(F)cc2)CC1)c1ccccc1Br | inactive | –
CC(C)Cn1c(=O)c2ccccc2n2c(CCC(=O)N3CCN(c4cccc(Cl)c4)CC3)nnc12 | inactive | –
Cc1ccc(S(=O)(=O)N2CCN(c3nc(-n4cnc5ccccc54)nc4ccccc34)CC2)cc1 | inactive | –
CCOc1cc(-c2nnc(SCC(=O)NC3CCCCC3)nc2-c2ccc(OC)c(OCC)c2)ccc1OC | inactive | –
COc1ccccc1-c1nnc(-c2ccc(F)cc2)o1 | inactive | –
Cc1ccc(S(=O)(=O)N2CCC(N3CCCCCC3)CC2)cc1 | 0.891 µM (active) | –
COc1cc(N2CCCC2)c(OC)cc1/C=C(/C#N)c1cccc(Br)c1 | 17.8 µM (active) | –
COc1ccc(OC)c(NC(=O)CN2CCCN(Cc3cc(C)ccc3C)S2(=O)=O)c1 | inactive | –
COc1ccc(C(=O)N/N=C(\C)CC(=O)Nc2ccc(Cl)cn2)cc1 | inactive | –
Nc1ccc2[nH]c(=S)sc2c1 | 3.55 µM (active) | –
COC(=O)C1=C(C)NC2=C(C(=O)c3ccccc32)C1c1ccc(-c2ccc(C(=O)O)cc2)o1 (stereo unspecified) | – | -17.6% [at 11.4 µM]
Fc1ccc(CSc2nc(NCc3ccccc3)c3ccccc3n2)cc1 | inactive | –
CCc1cnc2c(c1SCC(=O)N1CCC(C)CC1)c(=O)n(C)c(=O)n2C | inactive | –
CCc1ccc2oc(-c3ccc(C)c(NC(=O)/C=C/c4ccco4)c3)nc2c1 | inactive | –
COc1cc(C2/C(=C(\O)c3ccc4c(c3)CC(C)O4)C(=O)C(=O)N2c2nnc(C)s2)cc(OC)c1OC (stereo unspecified) | 44.7 µM (active) | –
CCOC(=O)c1ccc(NC(=O)CCS(=O)(=O)c2ccc(C)cc2)cc1 | inactive | –
COc1ccc(-c2cc(C(=O)NC(Cc3c[nH]c4ccccc34)C(=O)O)c(C)o2)cc1OC (stereo unspecified) | 22.4 µM (active) | –
Cc1ccccc1CSc1nc2c([nH]c3ccccc32)c(=O)n1C | inactive | –

Structure (SMILES) | Potency | activity change, negative = inhibition
COc1ccc(CNC(=O)COC(=O)C(CCSC)N2C(=O)c3ccccc3C2=O)cc1 (stereo unspecified) | inactive | –
Cc1ccc(COc2ccc(/C=N/NC(=O)CN3CCCCC3)cc2)cc1 | inactive | –
O=C1c2ccccc2C(=O)N1CCCc1nc(-c2ccccc2)no1 | inactive | –
Cc1ccc(NC(=O)c2nc(S(=O)(=O)Cc3cccc(C)c3)ncc2Cl)cc1 | inactive | –
COc1ccc(NC(=O)c2sc3nc(-c4cc5cccc(OC)c5oc4=O)[nH]c(=O)c3c2C)cc1 | inactive | –
COc1ccc(C2C(C#N)=C(N)N(c3ncn[nH]3)C3=C2C(=O)CCC3)cc1 (stereo unspecified) | – | -18% [at 11.4 µM]
O=c1cc(COc2cccc(C(F)(F)F)c2)nc2sc3c(n12)CCCC3 | inactive | –
Cc1ccc(NCc2n[nH]c(=S)n2-c2ccccc2)cc1Cl | inactive | –
O=C(CCS(=O)(=O)c1cc(Br)cc2c1N(C(=O)C1CC1)CC2)Nc1ccc(C(F)(F)F)cc1 | inactive | –
CCCCN(C(=O)C1CCC1)c1c(N)n(Cc2ccccc2)c(=O)[nH]c1=O | inactive | –
O=C(CCc1n[nH]c(=O)[nH]c1=O)N/N=C/c1ccc(Br)o1 | inactive | –
CSc1nn(Cc2cccc(C)c2)c(N)c1S(=O)(=O)c1ccccc1 | inactive | –
C[N+]1(CCNC(=O)/C=N/O)CCCCC1 | 50.1 µM (active) | –
CCCn1c2ccccc2c2cnn(CC(=O)N(C)c3ccccc3CC)c(=O)c21 | inactive | –
Cc1ccc2oc(=O)c3cnn(CC(=O)N4CCN(c5cccc(Cl)c5)CC4)c3c2c1 | inactive | –
CC(C)CC(=O)NC(=S)NNC(=O)c1cccc([N+](=O)[O-])c1 | inactive | –
Cc1ccccc1OCC(=O)Nc1c(C(=O)Nc2ccccc2F)oc2ccccc12 | inactive | –
COc1ccc(/C=C/c2nc(C#N)c(NCc3ccc(F)cc3)o2)cc1OC | inactive | –
CN(C)c1ccc(C(=O)NCC(=O)OC(C(=O)Nc2cc(C(F)(F)F)ccc2Cl)c2ccccc2)cc1 (stereo unspecified) | inactive | –
COc1ccc(C/C(N)=N/OC(=O)c2ccco2)cc1OC | 44.7 µM (active) | –
CCOc1ccc(CNC(=O)Cn2cc3c(n2)-c2c(oc(C(=O)N4CCCC4)c2C)CC3)cc1 | inactive | –
CC1=C(N2CCN(c3ncccn3)CC2)CCC1=O | inactive | –
COC(=O)CCNc1ccc2c(c1)OCCO2 | inactive | –
CN1CCOc2cc(S(=O)(=O)N3CCN(S(=O)(=O)c4c(F)cccc4F)CC3)cnc21 | inactive | –

Structure (SMILES) | Potency | activity change, negative = inhibition
CC1CCCC(NC(=O)CSc2nccn2C)C1C (stereo unspecified) | inactive | –
CCOc1ccc(NC(=O)CCC(=O)N2CC(C)Oc3ccc(C)cc32)cc1 (stereo unspecified) | inactive | –
O=C(CNCCC1=CCCCC1)Nc1ccccc1N1CCCCCC1 | 56.2 µM (active) | –
CCOc1cc(C2C(C(=O)c3ccco3)=C(O)C(=O)N2Cc2ccccc2)ccc1O (stereo unspecified) | inactive | –
CCOc1ccc(Nc2ncnc3scc(-c4ccc(OC)cc4)c23)cc1 | inactive | –
O=C(CNCc1ccco1)Nc1cc(S(=O)(=O)N2CCOCC2)ccc1N1CCCC1 | 79.4 µM (active) | –
COc1cc(C2/C(=C(\O)c3ccc4c(c3)CC(C)O4)C(=O)C(=O)N2Cc2ccco2)ccc1O (stereo unspecified) | inactive | –
CCOc1cc(C=NNC(=O)CCCC(=O)NN=Cc2ccc(O)c(OCC)c2)ccc1O | inactive | –
Cc1cc(C)n(CC(O)CN(c2ccccc2)S(=O)(=O)c2ccc3ccccc3c2)n1 (stereo unspecified) | inactive | –
COc1ccc(-c2cc(-c3ccccc3)nc3c2COc2ccc(Cl)cc2-3)cc1 | inactive | –
Cc1ccc(N(C)C(=O)C2CCN(S(=O)(=O)c3ccc4c(c3)CCCN4C(=O)C3CCC3)CC2)cc1 | inactive | –
CN(C)c1nc(Nc2ccc(Cl)c(Cl)c2)nc(N(C)C)n1 | 14.1 µM (active) | –
CC(=O)c1c(C)n(-c2ccc(C)cc2)c2ccc(O)cc12 | inactive | –
CCN(c1ccccc1)S(=O)(=O)c1ccc2[nH]c(=O)[nH]c2c1 | 56.2 µM (active) | –
CCc1c(C)sc(NC(=O)c2ccc(Br)o2)c1C(=O)OC | inactive | –
CCNC(=S)N(CCc1c(C)[nH]c2ccc(C)cc12)Cc1ccco1 | 63.1 µM (active) | –
Cc1ccccc1CNC(=O)CCCn1nc(C)c2sc3ccccc3c2c1=O | inactive | –
CCOc1cc2[nH]c(=O)n(Cc3ccc(C(=O)NCCCN4CCCC4=O)cc3)c(=O)c2cc1OCC | inactive | –
COc1ccc(Cn2ccn(Cc3cccc(OC)c3)c(=O)c2=O)cc1 | inactive | –
COc1cc(/C=C2/SC(=S)N(Cc3ccccc3)C2=O)cc(OC)c1O | 3.55 µM (active) | –
Cc1nc([N+](=O)[O-])cn1CC(=O)Nc1ccc2c(c1)OCO2 | inactive | –
CCOc1ccccc1CNCc1c(C(=O)O)c(C)n(Cc2ccc(C)cc2)c1C | inactive | –
CC(=O)c1cccc(NC(=O)C2COc3ccccc3O2)c1 (stereo unspecified) | inactive | –
COc1ccc(CCNc2nc(-c3ccc(F)cc3)cc(C(F)(F)F)n2)cc1OC | inactive | –

Structure (SMILES) | Potency | activity change, negative = inhibition
Cc1cc(Cl)ccc1OCC(=O)N(Cc1ccc(N(C)C)cc1)C1CCS(=O)(=O)C1 (stereo unspecified) | 50.1 µM (active) | –
O=C(CNC(=O)COc1ccccc1)NCCc1ccccn1 | inactive | –
O=[N+]([O-])c1ccccc1OCCCCN1CCCCC1 | inactive | –
Cc1nc(COc2cccc(Cl)c2)sc1C(=O)/C=C/N(C)C | inactive | –
Cc1c(NS(=O)(=O)c2ccc(NC3CCCC3)c([N+](=O)[O-])c2)c(=O)n(-c2ccccc2)n1C | inactive | –
COc1cc(Cl)c(C)cc1NC(=O)CCc1nc2cccnc2n1Cc1cccs1 | inactive | –
COc1ccc(Cc2nc3ccc(C(=O)NCc4ccc(OC)cc4OC)cc3o2)cc1 | inactive | –
C#CCOc1ccc(C2CC(=O)Nc3c2c(C)nn3-c2nc(C)cc(C)n2)cc1 (stereo unspecified) | inactive | –
Cc1ccc(C)c(NC(=S)NCC(c2cccnc2)N2CCOCC2)c1 (stereo unspecified) | inactive | –
O=C(Nc1ccc(N2CCCC2=O)cc1)c1cncc(Br)c1 | inactive | –
O=C(NCCSc1ccccc1)c1ccco1 | inactive | –
CCc1ccc(NC(=O)c2cc3c(=O)n(Cc4cccnc4)ccc3nc2C)cc1 | inactive | –
COc1cc(OC)c(NC(=O)c2cc(S(=O)(=O)N3CCCC3)cn2C)cc1Cl | inactive | –
CC(C)CC(=O)N1CCN(Cc2ccccc2Br)CC1 | 17.8 µM (active) | –
COc1ccc(C(=O)c2oc3ccc(Br)cc3c2NC(C)=O)cc1 | inactive | –
O=C(CCC(=O)N/N=C/c1ccc(Br)o1)N/N=C/c1ccc(Br)o1 | inactive | –
Cc1ccc(S(=O)(=O)N2CCN(c3ccccc3)CC2)cc1C | inactive | –
COc1cccc(C(=O)NC2CCN(C#N)CC2)c1 | inactive | –
CCOC(=O)c1c(C)[nH]c(CCC(=O)Nc2ccc(OC)c(OC)c2)c1C | inactive | –
CCOC(=O)CNC(=O)c1cc2c(=O)n3cccc(C)c3nc2s1 | inactive | –
CCOC(=O)c1c(S(=O)(=O)N2CCC(C(=O)NCc3ccccc3OC)CC2)c(C)n(C)c1C | inactive | –
Cn1c(=O)c2c(SCC(=O)N3CCc4ccccc43)nc(-c3ccc(Cl)cc3)nc2n(C)c1=O | inactive | –
COc1ccccc1OCCCCCCN1CCN(C)CC1 | inactive | –
O=C(NCCCNCc1ccccc1)c1ccc(/C=N/O)nc1 | 7.94 µM (active) | –
